Compound activity deposited in PubChem BioAssay by several laboratories.
Most compounds without a hit are left out; they make up all but 2.7% or so of the library.
FAS TE block – FAS thioesterase domain inhibitors, primary screen, biochemical, fluorescence intensity, uHTS. recombinant FAS-TE, OMFH fluorogenic substrate, fluorescence endpoint. 360,000 tested, 0.67% active. inhibition, % at 15 µM;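 active means compounds whose normalised, plate-corrected inhibition of enzyme fluorescence in the single-dose primary screen is 50% or more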
KLK7 zymogen act – proKLK7 zymogen activators, primary screen, biochemical, fluorescence intensity | purified proKLK7, EDANS-DABCYL substrate fluorescence; 100% is mature enzyme control, 0% vehicle | activation, % at 7 µM | 370,000 tested, 0.9% active;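 active means activation above the mean of all tested compounds plus 3 SD, computed per campaign excluding outliers beyond control limits, cut at about 13% in these data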
PfGluPho inh – PfG6PD enzyme inhibitors, primary screen, biochemical, fluorescence intensity, uHTS. glucose-6-phosphate dehydrogenase-6-phosphogluconolactonase (Plasmodium falciparum 3D7). PfGluPho enzyme, NADPH resazurin-diaphorase fluorescence. inhibition, % at 20 µM. 350,000 tested, 0.78% active. AID 504690, 2011;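 active means inhibition reaching at least a set limit at 20 µM in the primary screen, cut at about 59% in these data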
Neddylation inh – inhibitors of cullin neddylation, primary screen, biochemical, TR-FRET, uHTS, NAE and Ubc12 | calls only at 25 µM | 360,000 tested, 0.58% active; in the data active means inhibition above about 36%
Target sequence (P61081 whole entry, looked up): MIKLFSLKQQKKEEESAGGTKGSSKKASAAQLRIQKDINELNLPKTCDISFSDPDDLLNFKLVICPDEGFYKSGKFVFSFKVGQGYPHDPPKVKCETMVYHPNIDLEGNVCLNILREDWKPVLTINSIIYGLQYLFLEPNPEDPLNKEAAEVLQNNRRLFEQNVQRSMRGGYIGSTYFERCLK
Target sequence (Q13564 whole entry, looked up): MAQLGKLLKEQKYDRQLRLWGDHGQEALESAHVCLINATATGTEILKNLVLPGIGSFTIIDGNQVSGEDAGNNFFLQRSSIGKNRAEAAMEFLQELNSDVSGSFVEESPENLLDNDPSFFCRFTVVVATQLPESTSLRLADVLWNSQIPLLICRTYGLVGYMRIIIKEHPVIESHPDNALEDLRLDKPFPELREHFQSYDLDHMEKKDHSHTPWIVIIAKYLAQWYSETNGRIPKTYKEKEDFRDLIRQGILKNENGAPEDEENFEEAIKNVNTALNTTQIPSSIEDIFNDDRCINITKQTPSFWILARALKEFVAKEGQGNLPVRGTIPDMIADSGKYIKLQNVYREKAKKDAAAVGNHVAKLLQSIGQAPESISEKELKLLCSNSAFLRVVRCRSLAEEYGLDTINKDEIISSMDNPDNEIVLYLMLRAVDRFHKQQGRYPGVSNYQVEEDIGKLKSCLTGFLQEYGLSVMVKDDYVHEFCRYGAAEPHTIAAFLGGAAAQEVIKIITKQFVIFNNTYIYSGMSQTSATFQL
Neddyl conf – blockade of NEDD8 conjugation to cullin – biochemical, TR-FRET, single concentration, confirmation | shares compounds with Neddylation inh | TR-FRET cullin neddylation biochemical assay | calls only at 25 µM | 1,800 tested, 13% active; in the data active means inhibition above about 40%;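 further: neddylation substrate is the cullin 1 ring ligase complex with SKP2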
Large screens that a line does not name were inactive (follow-up assays come after a bar, where shown).

COc1ccc(/C=N\NC(=O)c2cc3c(ccc4ccccc43)o2)cc1O	Neddylation inh active | Neddyl conf inactive
Cc1nc2scc(C)n2c(=O)c1S(=O)(=O)NCC1CCN(Cc2ccc(Cl)cc2)CC1	Neddylation inh active | Neddyl conf inactive
CCCNC(=O)C1(C)CCCN(C(=O)c2cccc(Cl)c2)C1 (stereo unspecified)	none (no result: PfGluPho inh)
Clc1ccc(-c2nc3cnccn3c2Nc2ccc3c(c2)OCO3)cc1	Neddylation inh active | Neddyl conf inactive
COC(=O)C1=C(C(=O)OC)[C@@H]2N(C)c3ccccc3[C@@]23C[C@@H](CO)N(C(=O)NCCBr)C3=N1	FAS TE block 52
O=C(Nc1ccccc1)Nc1nnc(/C=C/c2ccccc2Cl)s1	Neddylation inh active | Neddyl conf inactive
CCCCN(CC)CCCNC(=O)c1cc2c(=O)n(C)c3ccccc3c2n1C	Neddylation inh active | Neddyl conf inactive
CC(=O)Nc1cccc(N/C=C(\C=O)c2nc3ccccc3o2)c1	Neddylation inh active | Neddyl conf inactive
C=CCOc1c(CNc2cccc(C(=O)O)c2)cccc1OCC	Neddylation inh active | Neddyl conf inactive
Cc1cc(C)n2nc(C(=O)N3CCCC(N4CCN(c5ccccc5C)CC4)C3)cc2n1 (stereo unspecified)	Neddylation inh active | Neddyl conf inactive
COCCNC(=O)C1(C)CCCN(CCC(=O)c2ccc(Br)cc2)C1 (stereo unspecified)	none (no result: PfGluPho inh)
CCOC(=O)c1nn(-c2ccc(C)cc2)cc1O	none
O=C(NCCc1ccc(Cl)cc1Cl)C1=CC=CN2CCS(=O)(=O)N=C12	Neddylation inh active | Neddyl conf active
Cc1nnn(-c2nonc2N)c1C(=O)N/N=C/c1cccc2ccccc12	Neddylation inh active | Neddyl conf inactive
CCC(c1nnnn1-c1ccc2c(c1)OCCO2)N1CCc2ccccc2C1 (stereo unspecified)	none (no result: PfGluPho inh)
Cc1cccc(S(=O)(=O)C(C#N)c2nc3ccccc3nc2N2CC(C)OC(C)C2)c1 (stereo unspecified)	Neddylation inh active | Neddyl conf inactive
COc1ccc(/C=C\c2cc(OC)c(OC)cc2CC[N+](C)(C)C)cc1OC	Neddylation inh active | Neddyl conf inactive
CCN(CC)c1ccc(/C=N/NC(=O)c2c(Cl)c(C)nn2C)cc1	Neddylation inh active | Neddyl conf inactive
Cc1ccc(NC(=S)Nc2ccc3nc(-c4ccccn4)c(-c4ccccn4)nc3c2)cc1C	PfGluPho inh 97 (no result: KLK7 zymogen act)
Cn1c(COc2ccccc2)nnc1SCC(=O)Nc1ccc(OCc2ccccc2)cc1	none (no result: FAS TE block, PfGluPho inh, Neddylation inh)
CCOC(=O)[C@]12CCC=C1N(Cc1ccc(Cl)cc1Cl)C(=O)[C@H](CC(=O)N1CCCCC1)C2	none (no result: PfGluPho inh)
CC1CN(Cc2ccccc2)C(=O)NC1=O (stereo unspecified)	none
CCCCCN1CCCCC(NC(=O)c2ccc(F)c(F)c2)C1=O (stereo unspecified)	none (no result: FAS TE block, PfGluPho inh, Neddylation inh)
COc1ccc(S[C@]2(C(=O)N3CCN(C(C)=O)CC3)CC(=O)N(S(=O)(=O)c3ccc(F)cc3)[C@@H]2c2ccc(OC)cc2)cc1	none (no result: FAS TE block, PfGluPho inh, Neddylation inh)
C=CCn1c(SCC(=O)OC(C)C)nnc1-c1ccc(C)cc1	none (no result: FAS TE block, PfGluPho inh, Neddylation inh)
O=C1CC(c2ccccc2)n2nc(N3C(=O)c4ccccc4C3=O)nc2N1 (stereo unspecified)	none
O=C(NCCCc1ccccc1)OC1CCC12CCC(c1ccccc1)CC2 (stereo unspecified)	none (no result: FAS TE block, PfGluPho inh, Neddylation inh)
COc1ccc2[nH]c(C(=O)O)c(NS(=O)(=O)c3ccc(OC)c(OC)c3)c2c1	Neddylation inh active | Neddyl conf active
C=CCN1C(=O)[C@H](CC(=O)NCc2cccs2)[C@@]2(C(=O)OCC)CCCC=C12	none (no result: FAS TE block, PfGluPho inh, Neddylation inh)
Cc1ccc(-c2c(C#N)c(N)nc3c2CCCCC3)o1	Neddylation inh active
C[C@H]1C2CC(OC(=O)NCCCc3ccccc3)C(C2)[C@H]2CCCCN21 (stereo partly specified)	none (no result: FAS TE block, PfGluPho inh, Neddylation inh)
Cc1c(Cl)sn(-c2ccc(Cl)cc2)c1=O	PfGluPho inh 106
Oc1ccc(/C=N/n2cc(-c3ccccc3)[nH]c2=S)cc1	none
CC[C@@]12C(=O)N(c3cccc(C)c3)C(=O)N1[C@H](c1ccc(Br)cc1)[C@@H]1C(=O)N(C(C)(C)C)C(=O)[C@@H]12	none
CCCc1cc(=O)oc2cc(C)c(CN3CCCC3)c(O)c12	none
CC(=O)COc1ccc2c3c(c(=O)oc2c1C)CCCCC3	none (not shown: Neddylation inh)
COCCCNC(=O)c1cc2c(=O)n3cccc(C)c3nc2n(C(C)C)c1=N	none (not shown: Neddylation inh)
COc1ccc([C@H]2OC(=O)C[C@@H]2C(=O)N2CCCCC2)cc1OC	none (no result: FAS TE block, PfGluPho inh, Neddylation inh)
NC(=O)c1sc2nc(-c3ccco3)ccc2c1N	none
COCCNC(=O)c1cnn2c(C(F)F)cc(-c3ccccc3)nc12	Neddylation inh active | Neddyl conf inactive
Cc1ccc2cc3cc(C(=O)NCc4ccco4)oc3nc2c1	Neddylation inh active | Neddyl conf inactive
CN(C)c1cccc(C(=O)NNC(=S)NC2CCCC2)c1	none
CC(=O)Nc1ccc(N/C=C(\C=O)c2nc3ccccc3o2)cc1	none (not shown: Neddylation inh)
CCc1ccc2oc(-c3ccc(OC)cc3)cc(=Nc3c(C)n(C)n(-c4ccccc4)c3=O)c2c1	Neddylation inh active
COc1cc2c(cc1OC)/C(=C/C(=O)c1ccc(C)cc1)NCC2	Neddylation inh active | Neddyl conf inactive
O=C(CSc1nnc(-c2cccnc2)n1-c1ccccc1)Nc1cccc2ccccc12	none (no result: FAS TE block, PfGluPho inh, Neddylation inh)
Cc1ccc(-c2cc3nc(C)cc(C)n3n2)cc1	Neddylation inh active | Neddyl conf inactive
CC(=O)N1CCN(c2ccc(NC(=O)c3ccc(OCc4ccccc4)cc3)cc2)CC1	Neddylation inh active | Neddyl conf inactive
CCOc1ccc(-c2cc(C(=O)N/N=C(\C)c3cccnc3)c3ccccc3n2)c(OCC)c1	Neddylation inh active | Neddyl conf inactive
C=CCN1C(=O)[C@H](CC(=O)NCc2ccc(OC)c(OC)c2)[C@@]2(C(=O)OCC)CCCC=C12	none (no result: FAS TE block, PfGluPho inh, Neddylation inh)
COc1ccc(C=NNC(=O)c2ccccc2OCc2ccc(F)cc2)c(OC)c1	Neddylation inh active | Neddyl conf inactive
Cc1ccccc1S(=O)(=O)NC(=O)C1(C)CCN1C(=O)c1cccc2ccccc12 (stereo unspecified)	none (no result: PfGluPho inh)
CCN(CC)c1ccc(/C=N/NC(=O)Cc2ccc(OC)c(OC)c2)cc1	Neddylation inh active | Neddyl conf active
O=C(Nc1ccc2c(c1)C(=O)NC2=O)c1cccc(C(F)(F)F)c1	Neddylation inh active | Neddyl conf inactive
O=C(c1cc2cc(Cl)ccc2o1)N1CCCCCC1	none
COc1ccc(-c2cc(C(=O)N3CC(C)CC(C)C3)c3ccccc3n2)cc1OC (stereo unspecified)	Neddylation inh active
COC(=O)[C@]12C[C@H](CC(=O)N3CCCCC3)C(=O)N(Cc3ccco3)C1=C[C@H](COCc1ccccc1)O[C@@H]2C	none (no result: FAS TE block, PfGluPho inh, Neddylation inh)
COc1ccc(OC)c(NC(=O)C(=O)N/N=C/c2ccccc2[N+](=O)[O-])c1	none
